The values that follow come from ChEMBL document CHEMBL3433997, “St. Jude Leishmania screening dataset” (2016).

Molecules are shown by their SMILES.

What all share (assay type): functional
Assay [1] deals with Solute carrier family 2, facilitated glucose transporter member 1 (Homo sapiens) (UniProt P11166). The experiment in a line: ST_JUDE_LEISH: Cytotoxicity at 2uM final concentration against transgenic Leishmania Mexicana promastigotes LmGLUT1 that are glucose transport deficient and complemented with the human glucose transporter GLUT1. Activity is measured by DNA content using SYBR green in vitro.
Chain of Solute carrier family 2, facilitated glucose transporter member 1 (Homo sapiens) (P11166 whole entry): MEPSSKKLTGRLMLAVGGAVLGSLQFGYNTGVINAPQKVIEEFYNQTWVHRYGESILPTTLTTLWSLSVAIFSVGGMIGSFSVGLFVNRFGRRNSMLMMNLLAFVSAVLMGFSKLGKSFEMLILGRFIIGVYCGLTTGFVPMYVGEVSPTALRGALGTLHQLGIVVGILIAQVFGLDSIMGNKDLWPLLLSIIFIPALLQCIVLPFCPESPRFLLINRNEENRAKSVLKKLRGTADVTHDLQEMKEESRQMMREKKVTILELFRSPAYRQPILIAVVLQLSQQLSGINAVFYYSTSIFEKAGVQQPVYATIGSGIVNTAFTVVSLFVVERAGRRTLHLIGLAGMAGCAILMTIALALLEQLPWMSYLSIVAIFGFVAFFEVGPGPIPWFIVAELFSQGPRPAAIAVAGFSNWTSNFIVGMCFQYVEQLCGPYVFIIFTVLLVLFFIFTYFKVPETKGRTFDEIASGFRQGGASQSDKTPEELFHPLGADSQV

Assay [2] addresses Hexose transporter 1 (Plasmodium falciparum) (UniProt O97467). The experiment in a line: ST_JUDE_LEISH: Cytotoxicity at 2uM final concentration against transgenic Leishmania Mexicana promastigotes LmPfHT that are glucose transport deficient and complemented with the Plasmodium falciparum hexose transporter. Activity is measured by DNA content using SYBR green in vitro.
The target of assay [3] is Glucose transporter (Leishmania mexicana) (UniProt O61059). The assay is described as follows: ST_JUDE_LEISH: Cytotoxicity at 2uM final concentration against transgenic Leishmania Mexicana promastigotes LmGT2 that are glucose transport deficient and complemented with the L. Mexicana glucose transporter 2. Activity is measured by DNA content using SYBR green in vitro.

As for `O=C(NCC1CCC(C(=O)NCCN2CCCCC2)CC1)c1ccc(O)c(-c2ccc(Cl)c(Cl)c2)c1` (stereo not drawn), the inhibition (in general, the change of the read-out against control, counted positive when it falls) was -0.83% in assay [1], 0.49% in assay [2] and 0.18% in assay [3].
`Cn1nccc1C(=O)NCCNCc1ccc(-c2cccc(-c3nc4cc(F)ccc4[nH]3)c2)cc1`: the inhibition in assay [1] is -0.28%; in assay [2], -4.29%; in assay [3] it was -1.92%.
In the case of `Cc1ccc2nc3c(cc(C(=O)NCCc4ccccc4)c(=N)n3CCCOC(C)C)c(=O)n2c1`, the inhibition in assay [1] was -0.01%; in assay [2], 0.31%; in assay [3], -1.76%.
On the same counts, the results for `COc1ccc(C(=O)NC2CCN(c3ccnc4cc(Cl)ccc34)C2)cc1` (stereo not drawn) are 1.59%, 1.83% and 0.51%.
Turning to `c1ccc(COc2ccc(C3CCCCC3)cc2)nc1`, the inhibition amounted to 0.38% in assay [1], 2.32% in assay [2] and 2.1% in assay [3].
As to `CN(CCCN(C)c1cc(NC(=O)c2ccc(F)cc2)ccn1)Cc1cccc(O)c1`, the figures for the inhibition in assay [1], in assay [2] and in assay [3] were -1.12%, -0.11% and -0.03%, respectively.
The like results for `COc1ccc(Br)cc1C1Nc2ccc3ccccc3c2C2=C1C(=O)CC(c1ccccc1)C2` (stereo not drawn) were, in that order, 1.86%, 2.25% and 3.67%.
As to `CCOc1ccc(NC(C)=O)c(O)c1`, the inhibition in assay [1] came to 5.79%; in assay [2] it was 5.38%; in assay [3], 3.62%.
The like results for `CC(C)C[C@H](NC(=O)c1ccc(F)cc1)C(=O)N[C@H](/C=N/NC(=O)c1ccccc1)CCc1ccccc1` were, in that order, 4.79%, 6.16% and 3.91%.
Take `COc1ccc(CNc2nc(NCCc3ccccc3)c3cc(OC)c(OC)cc3n2)cc1OC`: the inhibition in assay [1] stood at 3.4%; in assay [2], 3.46%; in assay [3] it was 2.54%.
On the same counts, the results for `O=C(Nc1ccc(F)c(C(F)(F)F)c1)N[C@H]1CCN(CCCCCNC(=O)C2CC2c2ccc(Cl)c(Cl)c2)C1` (stereo partly drawn) are -0.22%, -0.44% and -2.52%.
